Measurements from PubChem BioAssay (Tox21).
Values joined by “and” are separate entries in the source; they are usually repeats but may differ in a detail not shown here. Equal entries are not always repeated. A number with no mark means an inactive call. Results filed as inconclusive are left out. Where a call stands in place of a potency, no number is given. Active and inactive are the calls of the source. Unless noted, the call rests on the fitted dose curve; in most records, active means well fitted curve in the direction sought with a large enough effect in the repeat runs; inconclusive means weak or mixed curves; inactive means no such curve, though single readings can be large; an effect the other way counts as inactive or inconclusive.

Assays:
[1] = qHTS assay to identify small molecule agonists of the constitutive androstane receptor (CAR) signaling pathway - cell viability counter screen (AID 1224836); further: nearly all actives have a fitted effect of over 45% in size
Outline: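 HepG2 cells stably carrying hCAR and a CYP2B6-2.2kb reporter were plated 4 h, then given compounds at 15 concentrations plus PK11195 (final 0.75 uM). After 23 h at 37 C, viability was read by CellTiter-Fluor fluorescence.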

[2] = qHTS assay to identify small molecule antagonists of the constitutive androstane receptor (CAR) signaling pathway - cell viability counter screen (AID 1224837); further: nearly all actives have a fitted effect of over 45% in size
Outline: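 HepG2-CYP2B6-hCAR cells, 2500/well, 4 hr pre-incubation; compound titration, 15 conc.; CITCO 50 nM final; 23 hr, 37 C/5% CO2; CellTiter-Fluor, fluorescence intensity.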

[3] = target: Nuclear receptor subfamily 1 group I member 3 (Homo sapiens) (UniProt Q14994); assay: qHTS assay to identify small molecule agonists of the constitutive androstane receptor (CAR) signaling pathway (AID 1224839); further: nearly all actives have a fitted effect of over 15% in size; further: potency means the concentration at half of the fitted maximal effect;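 on activation: HepG2 cells stably carrying human CAR and a CYP2B6 luciferase reporter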
Nuclear receptor subfamily 1 group I member 3 (Homo sapiens), sequence (Q14994 whole entry, looked up): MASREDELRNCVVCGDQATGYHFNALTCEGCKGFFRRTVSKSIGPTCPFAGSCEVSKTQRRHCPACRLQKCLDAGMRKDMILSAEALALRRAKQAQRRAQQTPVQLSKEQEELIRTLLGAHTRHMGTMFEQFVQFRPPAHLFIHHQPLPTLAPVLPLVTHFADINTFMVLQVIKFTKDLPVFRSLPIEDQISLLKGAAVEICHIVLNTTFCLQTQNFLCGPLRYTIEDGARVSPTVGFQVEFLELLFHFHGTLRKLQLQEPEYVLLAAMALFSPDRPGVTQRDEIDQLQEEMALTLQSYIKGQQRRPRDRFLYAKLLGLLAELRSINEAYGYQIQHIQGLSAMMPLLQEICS
Outline: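 HepG2 cells stably expressing hCAR and a CYP2B6-2.2kb luciferase reporter were treated with compounds at 15 concentrations plus 0.75 uM PK11195 (final) for 24 h at 37 C; luminescence was read after ONE-Glo addition.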

[4] = qHTS assay to identify small molecule antagonists of the estrogen related receptor signaling pathway with the pleiotropic PPARgamma coactivator (PGC) from Tox21 10K library - cell viability counter screen (AID 1224840; active means well fitted cell-killing curve with a large enough effect in the repeat runs, not every such curve was filed as active; further: nearly all actives have a fitted effect of over 40% in size)
Outline: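 PGC/ERR cells, 2,000/well; 6 h pre-incubation 37 C/5% CO2; cpd in DMSO via pin tool; 17.5 h 37 C; CellTiter-Fluor, 30 min; fluorescence.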

[5] = target: Thyrotropin receptor (Homo sapiens) (UniProt P16473); assay: qHTS assay to identify small molecule agonists of the thyroid stimulating hormone receptor (TSHR) signaling pathway (AID 1224843; calls by dose curve; further: nearly all actives have a fitted effect of over 45% in size; further: potency means the concentration at half of the fitted maximal effect)
Thyrotropin receptor (Homo sapiens), sequence (P16473 whole entry, looked up): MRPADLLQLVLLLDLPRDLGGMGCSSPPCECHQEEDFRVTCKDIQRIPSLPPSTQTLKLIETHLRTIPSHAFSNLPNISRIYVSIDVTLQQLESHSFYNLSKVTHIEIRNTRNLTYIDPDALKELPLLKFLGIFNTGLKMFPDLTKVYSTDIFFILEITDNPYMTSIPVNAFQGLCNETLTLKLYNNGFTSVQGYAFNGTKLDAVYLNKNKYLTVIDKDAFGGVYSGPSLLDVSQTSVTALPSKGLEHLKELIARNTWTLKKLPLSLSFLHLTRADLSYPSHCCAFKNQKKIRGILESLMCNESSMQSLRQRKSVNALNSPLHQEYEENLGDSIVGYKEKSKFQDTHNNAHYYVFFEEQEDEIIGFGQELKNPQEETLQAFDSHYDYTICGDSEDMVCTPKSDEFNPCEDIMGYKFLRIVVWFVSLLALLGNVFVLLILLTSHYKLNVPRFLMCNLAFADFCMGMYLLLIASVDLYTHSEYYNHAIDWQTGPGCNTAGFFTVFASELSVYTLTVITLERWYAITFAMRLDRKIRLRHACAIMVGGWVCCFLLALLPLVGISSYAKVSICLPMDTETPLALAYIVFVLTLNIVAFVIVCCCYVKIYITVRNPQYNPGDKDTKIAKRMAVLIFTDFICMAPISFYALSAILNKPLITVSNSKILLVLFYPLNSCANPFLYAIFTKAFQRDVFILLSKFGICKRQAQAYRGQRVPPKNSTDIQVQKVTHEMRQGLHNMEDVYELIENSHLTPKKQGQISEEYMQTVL
Outline: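 HEK293 cells stably bearing the thyrotropin receptor were plated at 800 cells/well and challenged with compound (30 min, RT). Accumulated cAMP was quantified via cAMP-d2 competing for cryptate-tagged antibody.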

[6] = qHTS assay to identify small molecule agonists of H2AX - cell viability counter screen (AID 1224847; calls by dose curve; further: nearly all actives have a fitted effect of over 30% in size; further: potency means the concentration at half of the fitted maximal effect)
Outline: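 Wild-type CHO-K1 cells (10% FBS medium) were plated overnight at 37C, exposed to compounds at 15 concentrations for 3 hr at 37C (0.76% DMSO final), and viability was read as CellTiter-Glo luminescence after 30 min at room temperature.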

[7] = qHTS RealTime-Glo MT Cell Viability Assay in HepG2 cells - 24 hour (AID 1224867); further: nearly all actives have a fitted effect of over 50% in size; further: potency means the concentration at half of the fitted maximal effect
Outline: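 Luminescence read-out: viable HepG2 cells reduce a prosubstrate to a NanoLuc substrate, giving a signal proportional to live cell number. Reads taken at 0, 8, 16, 24, 32 and 40 h of compound exposure at 37 C.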

[8] = qHTS RealTime-Glo MT Cell Viability Assay in HepG2 cells - 40 hour (AID 1224870); further: nearly all actives have a fitted effect of over 50% in size; further: potency means the concentration at half of the fitted maximal effect
Outline: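 Real-time viability: cells seeded at 600 per well together with NanoLuc and cell-permeant prosubstrate, compounds added after 5 h incubation. Luminescence tracked at 0, 8, 16, 24, 32 and 40 h of exposure.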

[9] = target: Nuclear receptor subfamily 1 group I member 3 (Homo sapiens) (UniProt Q14994); assay: qHTS assay to identify small molecule antagonists of the constitutive androstane receptor (CAR) signaling pathway (AID 1224838); further: nearly all actives have a fitted effect of over 40% in size
Outline: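 HepG2-CYP2B6-hCAR cells; 4 h pre-incubation; cpd (15 conc) + CITCO 50 nM final; 24 h, 37 C/5% CO2; ONE-Glo, luminescence.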

[10] = A CellTox Green Cytotoxicity Assay to monitor cytotoxicity in HEK293 cells - 40 hour (AID 1224871); further: nearly all actives have a fitted effect of over 45% in size; further: potency means the concentration at half of the fitted maximal effect
Outline: (§1)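 Nonlytic real-time cytotoxicity: HEK293 + CellTox Green reagent plated, 5 h preincubation, pintool compound addition (23 nL in DMSO), 37 C for 40 h, fluorescence measured at successive time points.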

[11] = target: Luciferin 4-monooxygenase (Photinus pyralis) (UniProt P08659); assay: qHTS assay to identify small molecule inhibitors of firefly luciferase (AID 1224835); further: nearly all actives have a fitted effect of over 25% in size
Luciferin 4-monooxygenase (Photinus pyralis), sequence (P08659 whole entry, looked up): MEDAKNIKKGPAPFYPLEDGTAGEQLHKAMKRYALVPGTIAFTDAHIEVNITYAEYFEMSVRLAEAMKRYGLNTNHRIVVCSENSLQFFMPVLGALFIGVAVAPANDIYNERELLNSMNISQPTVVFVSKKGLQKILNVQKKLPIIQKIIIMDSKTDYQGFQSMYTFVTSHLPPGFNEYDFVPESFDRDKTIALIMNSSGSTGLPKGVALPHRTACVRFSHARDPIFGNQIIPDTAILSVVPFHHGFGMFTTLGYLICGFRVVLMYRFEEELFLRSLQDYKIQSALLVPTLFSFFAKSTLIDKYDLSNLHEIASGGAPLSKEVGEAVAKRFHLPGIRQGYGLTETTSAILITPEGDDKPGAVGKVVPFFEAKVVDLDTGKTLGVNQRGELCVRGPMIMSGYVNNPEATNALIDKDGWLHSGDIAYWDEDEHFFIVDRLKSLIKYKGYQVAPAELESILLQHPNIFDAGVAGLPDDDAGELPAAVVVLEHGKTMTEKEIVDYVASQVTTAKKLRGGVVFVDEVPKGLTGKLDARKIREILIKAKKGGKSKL
Outline: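 Inhibition of purified Photinus luciferase is measured by luminescence. Substrate levels (D-luciferin, ATP) sit at their KM values. Each compound is tested in a concentration series.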

[12] = A CellTox Green Cytotoxicity Assay to monitor cytotoxicity in HEK293 cells - 0 hour (AID 1224869); further: nearly all actives have a fitted effect of over 50% in size; further: potency means the concentration at half of the fitted maximal effect
Outline: as §1

[13] = qHTS assay to identify small molecule agonists of the estrogen related receptor signaling pathway with the pleiotropic PPARgamma coactivator (PGC) from Tox21 10K library (AID 1224842); further: nearly all actives have a fitted effect of over 15% in size
Outline: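 Luminescence from One-Glo (30 min, room temperature) measured after PGC/ERR cells had 18 h at 37 C with pinned compound (23 nL in DMSO). Cells had been seeded at 2,000 per well and pre-incubated 6 h.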

[14] = qHTS assay to identify small molecule agonists of H2AX (AID 1224845; active means well fitted activation curve with a large enough effect in the signal ratio in the repeat runs, not every such curve was filed as active; the % refers to the signal ratio; further: potency means the concentration at half of the fitted maximal effect)
Outline: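 Phospho-H2AX Ser139 measured by HTRF (ex 320 nm; em 665 and 620 nm) after 24 hr antibody incubation. Compounds, 15 concentrations, 0.76% DMSO, were applied to CHO-K1 cells for 3hr at 37C before lysis.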

[15] = qHTS assay to identify small molecule agonists of the hypoxia (HIF-1) signaling pathway (AID 1224846; active means well fitted activation curve with a large enough effect in the signal ratio in the repeat runs, not every such curve was filed as active; the % refers to the signal ratio)
Outline: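 Cell line: CellSensor HRE-bla ME-180; 2,000 cells/well; 0.5% dialyzed FBS; 5 h preincubation; DMSO compound pin transfer; 17 h, 37C, 5% CO2; CCF4-AM added; bla FRET signal scored for activation.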

[16] = qHTS assay to identify small molecule antagonists of the estrogen related receptor (ERR) signaling pathway from Tox21 library (AID 1224848); further: nearly all actives have a fitted effect of over 50% in size; further: potency means the concentration at half of the fitted maximal effect
Outline: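 Reading was by luminescence 30 min after ONE-Glo addition. Before that, ERR cells at 2,000 per well had rested 6 h at 37 C/5% CO2 and then received pin-tooled compounds in DMSO for 18 h at 37 C.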

[17] = qHTS assay to identify small molecule agonists of the estrogen related receptor (ERR) signaling pathway from Tox21 library (AID 1224849; calls by dose curve; further: nearly all actives have a fitted effect of over 15% in size); settings: ERR reporter cell line, ONE-Glo luciferase, 18 h; at 92.4 µM (top of the series) unless noted
Outline: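 ERR cells, 6 h pre-incubation 37 C/5% CO2; cpd in DMSO pinned; 18 h 37 C; ONE-Glo added, 30 min RT; luminescence read. Agonist mode, qHTS.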

[18] = qHTS RealTime-Glo MT Cell Viability Assay in HEK293 cells - 32 hour (AID 1224868); further: nearly all actives have a fitted effect of over 50% in size; further: potency means the concentration at half of the fitted maximal effect
Outline: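 Nonlytic real-time viability readout: viable cells convert prosubstrate to NanoLuc substrate, giving luminescence proportional to live cell number. HEK293, 600 cells/well, compound added after 5 h, continuous culture at 37 C.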

[19] = qHTS assay to identify small molecule agonists of the hypoxia (HIF-1) signaling pathway - cell viability counter screen (AID 1224844; calls by dose curve; further: nearly all actives have a fitted effect of over 50% in size; further: potency means the concentration at half of the fitted maximal effect)
Outline: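 ME-180 HRE-bla cells, 2,000/well, 0.5% dialyzed FBS; 5 hr settle, 17 hr compound at 37C/5% CO2; CCF4-AM reporter read first, then CellTiter-Glo luminescence after 30 min RT.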

[20] = qHTS assay to identify small molecule antagonists of the estrogen related receptor signaling pathway with the pleiotropic PPARgamma coactivator (PGC) from Tox21 10K library (AID 1224841; call rule not given here)
Outline: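 PGC/ERR cell line, 2,000 cells/well; 6 h pre-incubation 37 C/5% CO2; compounds (DMSO) pinned in; 18 h, 37 C; One-Glo, 30 min RT; luminescence.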

SMILES: C/C=C/C=N/NC(=O)c1ccncc1
- Potency [1]: inactive
- Potency [2]: inactive
- Potency [3]: inactive
- Potency [4]: inactive
- Potency [5]: inactive
- Potency [6]: inactive
- Potency [7]: inactive
- Potency [8]: inactive

SMILES: CSc1c(Cl)c(Cl)c(Cl)c(Cl)c1Cl
- Potency [1]: inactive
- Potency [2]: inactive
- Potency [9]: inactive
- Potency [4]: inactive
- Potency [6]: inactive
- Potency [8]: inactive
- Potency [10]: 48.7 µM (active)

SMILES: CC(C)c1cccc(C(C)C)c1N1C(=O)c2ccc(O)cc2C1=O
- Potency [11]: inactive
- Potency [5]: inactive
- Potency [6]: 80 µM (active)
- Potency [7]: 49 µM (active)
- Potency [12]: inactive
- Potency [8]: 43.6 µM (active)
- Potency [10]: 49 µM (active)

SMILES: CCN(CC)CCOc1ccc(C(O)(Cc2ccc(Cl)cc2)c2ccc(C)cc2)cc1 (stereo not given)
- Potency [11]: inactive
- Potency [13]: inactive
- Potency [5]: inactive
- Potency [14]: 49.2 µM (active)
- outcome [15]: inactive
- Potency [16]: 29.8 µM (active)
- activity change, positive = activation [17]: -61% [at 42.5 µM]
- Potency [18]: 16.9 µM (active)
- Potency [12]: inactive
- Potency [8]: 15.1 µM (active)
- Potency [10]: 23.9 µM (active)

SMILES: CC(NCCC(c1ccccc1)c1ccccc1)c1ccccc1 (stereo not given)
- Potency [11]: inactive
- Potency [3]: inactive
- Potency [7]: 21.3 µM (active)
- Potency [18]: 19 µM (active)
- Potency [12]: inactive
- Potency [8]: 21.3 µM (active)
- Potency [10]: 21.3 µM (active)

SMILES: CN1[C@@H]2CC[C@@H]1CC(OC(=O)C(CO)c1ccccc1)C2 (stereo not given in full)
- Potency [1]: inactive
- Potency [2]: inactive
- Potency [9]: inactive
- Potency [19]: inactive
- Potency [7]: inactive
- Potency [18]: inactive
- Potency [12]: inactive
- Potency [8]: inactive
- Potency [10]: inactive

SMILES: Clc1ccc(C(c2ccccc2Cl)C(Cl)Cl)cc1 (stereo not given)
- Potency [1]: inactive
- Potency [2]: inactive
- Potency [9]: inactive
- Potency [3]: 13.7 µM (active) and 11.9 µM (active)
- Potency [4]: inactive
- Potency [5]: 12.2 µM (active) and 5.31 µM (active)
- Potency [19]: 54.9 µM (active)
- Potency [14]: 113 µM (active)
- Potency [6]: 101 µM (active)
- Potency [7]: inactive
- Potency [12]: inactive
- Potency [8]: inactive
- Potency [10]: inactive

SMILES: CC1(C)C(=O)N(Br)C(=O)N1Br
- Potency [1]: inactive
- Potency [2]: inactive
- Potency [9]: inactive
- Potency [3]: inactive
- Potency [4]: inactive
- Potency [20]: inactive
- Potency [13]: inactive
- Potency [5]: inactive
- Potency [19]: inactive
- Potency [14]: inactive
- outcome [15]: inactive
- Potency [16]: inactive
- activity change, positive = activation [17]: 3.41%
- Potency [7]: inactive
- Potency [18]: inactive
- Potency [12]: inactive
- Potency [8]: inactive
- Potency [10]: inactive

SMILES: OCCCS
- Potency [1]: inactive
- Potency [2]: inactive
- Potency [9]: inactive
- Potency [3]: inactive
- Potency [5]: inactive
- Potency [19]: inactive
- Potency [14]: inactive
- outcome [15]: inactive
- Potency [6]: inactive
- Potency [7]: inactive
- Potency [18]: inactive
- Potency [12]: inactive
- Potency [8]: inactive
- Potency [10]: inactive

SMILES: C[n+]1c2cc(N)ccc2cc2ccc(N)cc21 (tested in a mixture with another compound)
- Potency [11]: inactive
- Potency [19]: inactive
- Potency [18]: 5.35 µM (active)
- Potency [12]: 23.9 µM (active)
- Potency [10]: 23.9 µM (active)

SMILES: COC(=O)NCCC[Si](OC)(OC)OC
- Potency [1]: inactive
- Potency [2]: inactive
- Potency [9]: inactive
- Potency [3]: inactive
- Potency [4]: inactive
- Potency [20]: inactive
- Potency [5]: inactive
- Potency [16]: inactive
- activity change, positive = activation [17]: -7.77%
- Potency [7]: inactive
- Potency [18]: inactive
- Potency [12]: inactive
- Potency [8]: inactive
- Potency [10]: inactive

SMILES: CCCCCCCCCC(=O)N(C)C
- Potency [2]: inactive
- Potency [9]: inactive
- Potency [3]: 55.3 µM (active)
- Potency [4]: inactive
- Potency [20]: inactive
- Potency [13]: inactive
- Potency [5]: inactive
- Potency [19]: inactive
- Potency [14]: inactive
- outcome [15]: inactive
- Potency [6]: inactive
- Potency [16]: inactive
- activity change, positive = activation [17]: 3.98%
- Potency [7]: inactive
- Potency [18]: inactive
- Potency [12]: inactive
- Potency [8]: inactive
